Results on 61 molecules are retold here after PubChem BioAssay AID1654 (Sanford-Burnham Center for Chemical Genomics, 2009).

As usually defined, the inhibition is the drop in the measured response relative to a control, in per cent.

Out of some 290,000 compounds screened, about 1,500 (0.52%) were called active. The sample holds actives, similar compounds and a random draw of the others, so the mix is not that of the screen. Cut-off read from the data, not from the text of the source: active = inhibition above about 50%; inactive = the rest.

Sequence of Dual specificity protein phosphatase 3 (Homo sapiens) (P51452 whole entry, looked up): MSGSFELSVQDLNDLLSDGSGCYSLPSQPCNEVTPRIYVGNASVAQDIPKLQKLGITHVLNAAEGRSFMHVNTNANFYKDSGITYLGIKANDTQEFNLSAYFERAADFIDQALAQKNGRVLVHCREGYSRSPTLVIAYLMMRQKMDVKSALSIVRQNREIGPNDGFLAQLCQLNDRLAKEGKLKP

The test has as its target Dual specificity protein phosphatase 3 (Homo sapiens) (UniProt P51452). Description: inhibition of human DUSP3 activity – biochemical, absorbance, uHTS, primary screen (AID 1654). Conditions: recombinant VHR phosphatase, pNPP absorbance, at 13.3 µM, hits give high values.
Consider `CN(Cc1ccccc1)CC(O)COc1ccc(CNCc2cc3ccccc3s2)cc1` (stereo unspecified), for which the inhibition is 55.5% (active). Next, `O=C(Nc1nnc(-c2ccc(Cl)cc2)o1)c1ccccc1Br`: 41.9% (inactive); `O=C(Nc1ccc(S(=O)(=O)Nc2ccccn2)cc1)c1ccccc1`: 5.4% (inactive); `Cc1ccc(OCC(=O)OC(C)CN(C)Cc2ccccc2)cc1` (stereo unspecified): -3.9% (inactive). Regarding `COc1ccc(OC)c(NC(=O)C2CCCN2S(=O)(=O)c2cccc3nsnc23)c1` (stereo unspecified), the inhibition is 19% (inactive).

In the case of `O=S(=O)(c1ccc2c(c1)OCCO2)N1CCc2ccccc21`, the inhibition was 13.6% (inactive). For `O=C(O)CC(CC(=O)N1CCOCC1)c1ccccc1` (stereo unspecified), the inhibition was -12.8% (inactive). As to `COC(=O)CN1C(=O)[C@H]2[C@@H](/C=C/c3ccccc3)N3C(=O)CN(Cc4ccccc4)C(=O)[C@@]3(Cc3ccccc3)[C@H]2C1=O`, the inhibition is 13.4% (inactive). As for `COc1cccc(NC(=O)C2C(c3ccccc3)C2(Cl)Cl)c1` (stereo unspecified), the figure is -7.8% (inactive); as for `Cc1ccc(S(=O)(=O)NCC2CCC(C(=O)N3CCOCC3)CC2)cc1` (stereo unspecified), 52% (active). For `CCN(CC)c1ccc(/C=N/NC(=O)CNC(=O)c2cccnc2)cc1`, the inhibition is -4.7% (inactive). Take `COc1cc(S(=O)(=O)N2CCN=C2c2ccccc2)ccc1Cl`: the inhibition is 47.5% (inactive).

Turning to `CCCC(C)NC(=O)C1CCN(C(=O)C2CC(=O)N(c3ccc(C)cc3)C2)CC1` (stereo unspecified), the inhibition is 13% (inactive). Next, `COCCNC(=O)C1CCN(C(=O)C2CC(=O)N(c3ccc(C)cc3)C2)CC1` (stereo unspecified): 50% (active); `COc1ccc(OC)c(CNC(=O)Cn2nc(C)c3c(C)n(-c4ccc(C)cc4)nc3c2=O)c1`: -9% (inactive); `Cc1ccc(CS(=O)(=O)CCC(=O)NC2CC2)cc1`: 9.9% (inactive).

`O=C(COc1ccc(Br)cc1F)NC1CCN(Cc2ccccc2)CC1`: the inhibition is 4.7% (inactive).

On to `Cc1cc(C)c(S(=O)(=O)c2ccc(F)cc2C)c(=O)[nH]1`, for which the inhibition is -16.2% (inactive). As to `CCOc1ccc(NC(=O)CN2CCN(CC(=O)Nc3ccc(OC)cc3)CC2)cc1`, the inhibition is -3.3% (inactive). Next, `O=C1C(Cl)=C(N2CCOCC2)C(=O)N1c1ccccc1`: 29.6% (inactive); `CCOc1ccc(CC(=O)NC2CCN(Cc3ccccc3)CC2)cc1`: 51% (active). `Cc1ccc(-c2ccnc3[nH]n(-c4ccccc4)c(=O)c23)cc1`: the inhibition was 60% (active). As for `O=C1/C(=C/c2ccc(F)cc2)SC(=S)N1CCCC(=O)N1CCCCC1CCO` (stereo unspecified), the figure is 42.6% (inactive); as for `Cc1noc(C)c1CCC(=O)N1CCCC(CO)(Cc2ccccc2)C1` (stereo unspecified), 5.7% (inactive).

For `CCc1ccc(-c2cc(C)no2)cc1S(=O)(=O)NCCc1ccc(S(N)(=O)=O)cc1`, the inhibition is 28% (inactive). For the molecule `CCOC(=O)c1c(S(=O)(=O)Nc2ccc(CN3CCC(C)CC3)cc2)c(C)n(C)c1C`, the inhibition was -22.3% (inactive). As for `COc1cccc2cc(-c3cc(=O)oc4cc(C)c(O)cc34)oc12`, the figure is -16.6% (inactive); as for `COc1cccc(C(=O)Nc2nnc(S(=O)(=O)N3CCCCC3)s2)c1`, 9.5% (inactive); as for `Cc1cccc(C(=O)N2CCCC(Nc3ccc(C(C)C)cc3)C2)n1` (stereo unspecified), 10.8% (inactive). As for `CCOc1ccc(-n2c(SCC(=O)Nc3ccc(OC)cc3)nc3sc4c(c3c2=O)CCN(C)C4)cc1`, the inhibition was 5.3% (inactive).

For `Cc1cc(/C=C2\SC(=O)N(C)C2=O)c(C)n1-c1cccc(C(=O)O)c1`, the inhibition is 15.5% (inactive). On to `CN(CC(=O)Nc1ccc(F)cc1)C(=O)c1ccc(-c2ccc(Cl)cc2)o1`, for which the inhibition is 16.7% (inactive). As for `CN(C(=O)c1ccccc1)c1nccnc1C#N`, the inhibition is 25% (inactive). As for `COc1ccccc1OCCOc1ccc(/C=C2\C(=N)N3N=C(C)SC3=NC2=O)cc1`, the figure is 59.3% (active); as for `CCCn1nnnc1NCc1ccc(CC)cc1`, 10.8% (inactive); as for `Cc1ccc(S(=O)(=O)N(CC(O)CN2C(=O)NC(C)(C)C2=O)c2cccc([N+](=O)[O-])c2)cc1` (stereo unspecified), 6.7% (inactive).

On to `COc1ccc(NC2CCCN(C(=O)c3ccncc3)C2)cc1` (stereo unspecified), for which the inhibition was 54.2% (active). Regarding `COc1cccc2cc(C(=O)NCc3ccc(C)cc3)c(=N)oc12`, the inhibition is 53.5% (active). Next, `CC(C)=CCCC1(C)C=Cc2c(ccc3c2[nH]c2cc(O)c(C)cc23)O1` (stereo unspecified): 16.5% (inactive); `CN(CC(=O)NCc1ccc(Cl)cc1)S(=O)(=O)c1cccs1`: 21.4% (inactive). As for `Cc1ccc(S(=O)(=O)NCC(=O)N2CCOCCOCCOCCOCC2)cc1`, the figure is 33.9% (inactive); as for `O=C(c1ccc(Cl)cc1)n1cnc2ccccc21`, 4.1% (inactive). As for `Cc1ccc(C2C3=C(Nc4[nH]n(-c5ccccc5)c(=O)c42)c2ccccc2C3=O)cc1` (stereo unspecified), the figure is 1.7% (inactive); as for `COc1ccc(N2CCN(C(C)=C3C(=O)c4ccccc4C3=O)CC2)cc1`, 30.2% (inactive). For `N#Cc1ccccc1CN1C(=O)S/C(=C/c2cccn2-c2cccc(C(=O)O)c2)C1=O`, the inhibition was 50.3% (active). Next, `CCN1C(=NCCc2cccnc2)N[C@@H](c2ccccc2)[C@H](C(=O)OC)[C@H]1C`: 36% (inactive); `CC(=O)c1ccc(S(=O)(=O)NCc2nnnn2-c2ccccc2)cc1`: -9.1% (inactive); `Cc1cccc(N2CCN(C(C)C(=O)N3CCc4ccccc43)CC2)c1C` (stereo unspecified): 52.9% (active).

As to `Cc1ccc2c(c1)N(CC(=O)N1CCCC(C)C1)C(=O)CO2` (stereo unspecified), the inhibition was 7.4% (inactive). As for `COc1ccccc1N1CCC(N2CCN(CC(C)(C)C)C(CCO)C2)CC1` (stereo unspecified), the figure is 59.1% (active). Next, `Cc1ccc(S(=O)(=O)Nc2nc(C)cc(-n3nc(C)cc3C)n2)cc1`: 28.3% (inactive); `CCOC(=O)c1c(N)sc(C(C)=O)c1C`: 17.4% (inactive). Take `CN(C)S(=O)(=O)N1CCC(Oc2cccc(C(=O)NCCCC3CCCC3)c2)CC1`: the inhibition was -1.9% (inactive). As for `O=C(C(NS(=O)(=O)c1cccc2nsnc12)c1ccccc1)N1CCN(c2ccccn2)CC1` (stereo unspecified), the figure is 52.7% (active). As for `CN(CC(=O)Nc1ccc(Cl)cc1)C(=O)CNC(=O)c1ccc2ccccc2c1`, the figure is 27.9% (inactive); as for `COC(=O)Cc1cnc(NC(=O)CSc2nc(C(C)C)cc(=O)[nH]2)s1`, -28.8% (inactive); as for `Cc1cccc2nc(CNc3ccc(F)cc3)cn12`, -14.9% (inactive). `Cc1ccc(NC(=O)C2CCCN2S(=O)(=O)c2cccc3cccnc23)c(C)c1` (stereo unspecified): the inhibition is -0.7% (inactive). For the molecule `Cc1ccc(CSc2nnc(-c3cnccn3)n2C)cc1`, the inhibition was 21.3% (inactive). `COc1ccc2[nH]c(C(=O)N/N=C/c3cc(OC)c(OC)c(OC)c3)cc2c1`: the inhibition was 14.1% (inactive). Consider `Cn1c(SCc2ccc(F)cc2)nnc1-c1ccncc1`, for which the inhibition is 53% (active).
